High-throughput results from PubChem BioAssay.
p53 reactivator = qHTS assay for re-activators of p53 using a Luc reporter. H1299 p53-A138V BP100-luciferase reporter, luminescence, 24 h. Potency, µM (highest dose often 92.2 µM), actives largely listed as activators. 0.063% of 320,000 active. AID 504706, 2011; also: nearly all actives have a fitted effect of over 45% in size
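p53-null H1299 cells stably carrying temperature-sensitive p53-A138V and a BP100-luciferase reporter were pinned with compounds (4-point, 1:5 series) and held 24 hrs at 37 deg C. Luminescence was read 10 min after detection reagent.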
Mm-Cpn inhibitor = Inhibitors of TCP-1 ring complex (TRiC) of Methanococcus maripaludis (MmCpn): qHTS; Chaperonin Mm-Cpn (Methanococcus maripaludis); purified Mm-Cpn ATPase, ADP Transcreener TR-FRET; AID 504842, 2011; 0.031% of 330,000 active; Potency, µM (doses to about 76.9 µM), most hits filed as inhibitors; also: nearly all actives have a fitted effect of over 80% in size
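Inhibition of chaperonin ATP hydrolysis is measured as reduced ADP production, detected by competitive TR-FRET in which signal falls with ADP. Final enzyme 25 nM and ATP 10 uM, reacted 30 min at 37°C.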
hERG WT inh = qHTS for Inhibitors of KCHN2 3.1: Wildtype qHTS; 0.37% of 340,000 active; activity change, % at 1.84 µM; U2OS, BacMam KCNH2, thallium flux FluxOr; stronger effect = lower value;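 active = maximum activity change below -70%; inconclusive = maximum activity change between -70% and -50%; inactive = maximum activity change above -50%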
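U2OS cells transduced with wild-type KCNH2 virus are loaded with FluxOr dye for 45 min, and thallium flux is measured in kinetic reads before and after stimulation buffer. Rate constants are normalized to DMSO controls.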
KCNH2 3.1 block = qHTS for Inhibitors of KCHN2 3.1: Mutant qHTS. U2OS KCNH2 3.1, thallium flux FluxOr; stronger effect = lower value. AID 720553, 2013. Potassium voltage-gated channel subfamily H member 2, brain isoform KCNH2 3.1 (human). 0.95% of 340,000 active. activity change, % (tested at about 1.8 µM);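 active = maximum activity change below -70%; inconclusive = maximum activity change from -70% to -50%; inactive = maximum activity change above -50%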;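 also: thallium influx rate constant from kinetic fluorescence after stimulation buffer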
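Measured as rate of thallium-driven FluxOr signal in transduced U2OS cells carrying the 3.1 channel, read kinetically for 2 min upon stimulation; values are rate constants scaled to DMSO control wells.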
S-ASM inh = Inhibitors of Secretory Acid Sphingomyelinase (S-ASM): qHTS; Sphingomyelin phosphodiesterase (Homo sapiens), P17405; placental ASM, HMU-PC fluorogenic substrate, 60 min; Potency, µM (highest dose often 57.5 µM), most hits filed as inhibitors; 0.006% of 340,000 active; AID 504937, 2011
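Fluorescence read-out (Ex 386 nm, Em 447 nm) after stopping the reaction at pH 10. Enzyme: ASM from human placenta; substrate HMU-PC0, 9 uM final; 60 min, 37 °C. Compound preincubation 10 min, ambient temperature.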
uPA surface inh = qHTS for Inhibitors of Cell Surface uPA Generation; Potency, µM (top dose mostly 38.3 µM), hits mostly inhibitors; 0.31% of 330,000 active; cell surface uPA generation assay, qHTS; active = well fitted inhibition curve with a large enough effect; inconclusive = small, poorly fitted or top-dose-only effect; inactive = no such curve, though single readings can be large or run the other way; tested in mouse RAW 264.7 cells; also: nearly all actives have a fitted effect of over 55% in size
Hits are given with their value; – = inactive; ? = inconclusive; · = not tested or not shown; [ ] = another dose, or the depositor's remark. Most compounds without a hit are left out; they make up all but 1.4% or so of the library. Unless noted, calls follow the shape of the dose curve; as a rule, active = well fitted curve in the direction sought with a large enough effect; inconclusive = small, poorly fitted or top-dose-only effect, or another doubt; inactive = no such curve, though single readings can be large; an effect the other way counts as inactive or inconclusive.

SMILES | p53 reactivator | Mm-Cpn inhibitor | hERG WT inh | KCNH2 3.1 block | S-ASM inh | uPA surface inh
CCCN(CCC)Cc1c(C(=O)N/N=C/c2ccc(Br)cc2)nnn1-c1nonc1N | – | – | – | -78 | – | –
Cc1cc(C)c(C#N)c(SCC(=O)NC(C)(C)C)n1 | – | – | – | -84 | – | –
COc1cc2c(cc1OC)C1O[C@](CCCCN3C(=O)c4ccccc4C3=O)(C2)OC2=C1C(=O)OC1(CCCCC1)C2 | · | –[15.4 µM] | · | · | · | ·
CNC(=S)N1N=C(c2ccc(C)cc2)CC1c1ccc(OC)cc1 (stereo not given) | – | – | – | – | – | –
CC(Oc1ccc(Cl)cc1)C(=O)N1CCN(C(=O)c2ccco2)CC1 (stereo not given) | – | – | -129 | -164 | – | –
NC(=O)CC(NC(=O)Cc1ccc(Cl)cc1)c1ccc(NCC2CC2)c([N+](=O)[O-])c1 (stereo not given) | – | – | -194 | – | – | –
O=C(Nc1ccccc1)c1cccc(S(=O)(=O)Nc2ccccn2)c1 | – | – | – | – | – | –
CN(C(=O)CSc1nc(-c2ccc(C(C)(C)C)cc2)c(C#N)c(=O)[nH]1)C1CCCCC1 | – | – | – | – | – | ?
CCOC(=O)N1CCC(N(CCOC)C(=S)Nc2cccc(SC)c2)CC1 | – | – | – | – | – | –
Cc1ccccc1C(=O)c1cccn1CC(=O)NCCCN1CCCCC1 | – | – | – | – | – | –
CC1CCN(Cc2c(C(=O)N/N=C/c3ccc(OC(C)C)cc3)nnn2-c2nonc2N)CC1 | – | – | – | -112 | – | –
CCOc1ccc(N2CC(O)(c3ccc(F)cc3)[N+]3=C2CCCC3)cc1 (stereo not given) | – | – | – | -104 | – | –
O=S(=O)(Nc1nccs1)c1ccc(NS(=O)(=O)c2c(F)cc(F)c(Cl)c2F)cc1 | – | – | -105 | – | – | –
CN(C)Cc1c(C(=O)N/N=C/c2ccc(OCc3ccc(F)cc3)cc2)nnn1-c1nonc1N | – | – | – | -76 | – | –
COC(=O)/C(=C\C(=O)c1ccccc1)Nc1cccc(C(F)(F)F)c1 | 28.2µM | ? | – | – | – | –
Cc1cccc(CNc2ncnc3ccc(-c4ccc5c(ccn5C)c4)cc23)c1 | · | – | · | · | · | ·
COCCCN(C(=S)Nc1cc(C)cc(C)c1)C(C)c1ccncc1 (stereo not given) | – | – | – | -72 | – | –
COC(=O)Cn1ccc(-c2ccc(Cl)cc2)c(C#N)c1=O | – | – | – | -114 | – | –
Cc1nnc(SCC(=O)Nc2cc(S(C)(=O)=O)ccc2Cl)n1Cc1ccccc1 | – | – | – | – | – | –
CCCCN(C(=O)c1ccc(-c2ccc(Cl)cc2)o1)c1c(N)n(CCCC)c(=O)[nH]c1=O | – | – | -202 | – | – | ?
CC(C(=O)N1CCCCC1)N(C)CC(=O)Nc1cccc(F)c1 (stereo not given) | – | – | – | – | – | –
COc1ccccc1OCCN(C#N)c1nc(N(C)C)nc(N(C)C)n1 | – | – | – | -84 | – | –
OCCNC(=S)Nc1ccc2c(c1)OCCO2 | – | – | – | – | – | –
CNC(=S)N1N=C(c2ccc(C)cc2)CC1c1ccc(N(C)C)cc1 (stereo not given) | – | 25µM | – | – | – | –
COC(=O)c1cc(=O)n(-c2ccccc2)c(=Nc2ccccc2)s1 | – | – | – | – | – | 4.5µM
SMILES | p53 reactivator | Mm-Cpn inhibitor | hERG WT inh | KCNH2 3.1 block | S-ASM inh | uPA surface inh
O=C(Nc1cccc(-n2cnnn2)c1)c1ccoc1COc1ccc(Cl)cc1 | – | – | ? | -74 | ? | –
COc1ccc(N2CC(O)(c3ccc(F)cc3)[N+]3=C2CCCC3)cc1 (stereo not given) | – | – | – | – | – | –
CN(Cc1ccccc1)C(=O)c1ccc(NC(=O)Cc2ccc(NC(=O)C3CCCN(C(=O)c4ccccc4)C3)cc2)cc1 (stereo not given) | · | · | – | – | – | –
CN1CCN(C2Cc3ccc(F)cc3Sc3cc(F)c(Cl)cc32)CC1 (stereo not given) | · | · | – | -88 | – | –
COc1ccc(Cl)cc1NC(=O)CN(C)CC(=O)Nc1cc(OC)c(OC)c(OC)c1 | – | – | – | – | – | 3.5µM
COC(=O)C(Cc1ccccc1)NC(=O)CCCC(=O)NCc1cccc(OC)c1 (stereo not given) | ? | – | -70 | – | – | –
CC(=O)Nc1c(F)cc(Br)cc1F | – | – | – | -95 | – | –
CC(C)(C)C#CC(CCc1ccccc1)OS(N)(=O)=O (stereo not given) | · | – | · | · | · | ·
CCOC(=O)C1CCCCN1C(=O)c1oc2c(Cl)cc(C)cc2c1C (stereo not given) | – | – | – | · | – | –
CSc1ncccc1C(=O)OC(C)C(=O)Nc1cccc(S(=O)(=O)N2CCOCC2)c1 (stereo not given) | – | – | -315 | – | – | –
COCCCNC(=S)Nc1ccc2c(c1)OCCO2 | ? | – | -88 | – | – | –
O=C(/C=C/Nc1ccc(F)cc1)c1ccco1 | 45µM | – | – | – | – | –
O=C(CN1CCN(C(=O)c2ccccc2)CC1)Nc1ncc(Br)cc1Br | – | – | – | -85 | – | –
Cc1c(CCNC=O)cc(C)c2c3c(oc12)CCCC3 | · | · | – | – | – | –
CCC(NC(=O)c1ccc2nc(Cc3ccc(OC)cc3)oc2c1)c1ccncc1 (stereo not given) | – | – | – | -105 | – | –
Cc1cccc2sc(N(CCN(C)C)C(=O)/C=C/c3cccs3)nc12 | ? | – | – | – | – | –
Cc1cccc(NC(=O)N2CCC(NC(=O)C3CCCCC3)CC2)c1 | – | – | – | – | – | –
O=[N+]([O-])c1ccc(CN2CCN(Cc3c[nH]c4ccccc34)CC2)cc1 | – | – | – | -77 | – | –
C=CCn1c(SCC(=O)N2CCN(C(=O)c3ccco3)CC2)nc2sc(CC)cc2c1=O | – | – | -109 | ? | – | –
